Measured values published in PubChem BioAssay AID504660 (National Center for Advancing Translational Sciences (NCATS), 2011).
The whole screen tested about 360,000 compounds, of which about 3,700 (1%) were called active. This is one part of a sample in which actives are shown more often than they occur. Unmarked numbers belong to inactive results. No stated cut-off is given here; in the data, active means activation above about 30%; inactive means the rest.

target: D(1A) dopamine receptor (Homo sapiens) (UniProt P21728); test: Allosteric Agonists of the Human D1 Dopamine Receptor: qHTS; details: HEK293 T-REx D1 cells, calcium flux, agonist mode; at 2 µM; active compounds read high; further: 0% is about no effect
Summary of the method: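 Agonism was scored from calcium flux recorded over 180 s (1 read/s) after pintool compound addition, following a 10-cycle baseline. Cells were inducible force-coupled HEK293 TREx D1, plated overnight at 30 C and loaded with no-wash calcium dye.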

Chain of D(1A) dopamine receptor (Homo sapiens) (P21728 whole entry, looked up): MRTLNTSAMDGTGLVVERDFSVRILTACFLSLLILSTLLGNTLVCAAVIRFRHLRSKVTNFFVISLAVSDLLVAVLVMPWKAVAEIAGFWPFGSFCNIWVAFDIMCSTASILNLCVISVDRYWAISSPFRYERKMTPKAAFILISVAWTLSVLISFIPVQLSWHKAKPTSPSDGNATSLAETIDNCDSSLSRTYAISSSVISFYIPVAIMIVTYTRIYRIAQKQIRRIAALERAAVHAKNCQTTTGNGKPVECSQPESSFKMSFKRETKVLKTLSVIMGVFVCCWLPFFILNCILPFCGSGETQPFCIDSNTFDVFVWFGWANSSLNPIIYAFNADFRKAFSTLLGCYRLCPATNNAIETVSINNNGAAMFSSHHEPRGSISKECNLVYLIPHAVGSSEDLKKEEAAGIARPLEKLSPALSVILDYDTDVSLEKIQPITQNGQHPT

SMILES	activation
O=C(c1ccc(Br)cc1)N(Cc1cccs1)c1ccc(F)cc1	9.82%
CC(=O)c1ccc(NC(=O)c2nc(-c3ccc(C)cc3)n3c2CCCCC3)cc1	2.3%
CNCC[C@H](Oc1ccc(C(F)(F)F)cc1)c1ccccc1	111% (active)
CC1CCN(S(=O)(=O)c2ccc3c(c2)N(CC(=O)NCc2ccccc2Cl)C(=O)CO3)CC1	-2.16%
O=S(=O)(c1ccc(OCC(O)CN2CCN(c3ccccc3Cl)CC2)cc1)N1CCOCC1 (centres undefined)	105% (active)
O=C(NC(=S)Nc1ccc(Cl)cc1Cl)C1CC1	1.23%
Cc1nn(C)c(C)c1Sc1ccccc1N	37.1% (active)
COc1cccc(NC(=O)C(=O)NCC(c2ccc3c(c2)OCO3)N2CCN(C)CC2)c1 (centres undefined)	5.73%
COCCNC(=O)c1ccc(Cn2c(SCC(=O)NCC3CCCO3)nc3ccc(Br)cc3c2=O)cc1 (centres undefined)	2.13%
CCOc1ccccc1CNCc1c(C(=O)O)c(C)n(Cc2ccc(C)cc2)c1C	3.68%
Oc1ccccc1-c1nc(/C=C/c2ccc(F)cc2)no1	5.78%
Cc1cccc(-n2c(C)cc(/C=N\NC(=O)c3cccs3)c2C)c1	36.3% (active)
Cc1c(Cl)cccc1NC(=O)C(=O)NCCc1csc2nc(-c3ccccc3F)nn12	8.86%
COc1cccc(NC(=O)C2CCN(c3cc(C)nc4c(-c5ccc(Cl)cc5)c(C)nn34)CC2)c1	0.702%
COc1ccccc1Cc1nc2ccccc2nc1SCC(=O)N1CCCc2ccccc21	0.349%
COc1ccc(CCNCc2c(C(=O)O)c(C)n(Cc3cccc(C)c3)c2C)cc1OC	1.85%
COc1cccc(CNCc2c(C(=O)O)n(Cc3ccc(C)cc3)c3cc(C)ccc23)c1OC	0.928%
COc1cc(NS(=O)(=O)c2cccs2)cc(OC)c1	-0.545%
O=C(NCCCN1CCCCC1)c1ccc2c(c1)NC(=O)C(N1CCOCC1)S2 (centres undefined)	1.92%
O=S(=O)(NCCc1nnc2ccc(SCc3ccc(Cl)cc3Cl)nn12)c1ccccc1	1.47%
CSc1ccc(C2c3c(oc4ccccc4c3=O)C(=O)N2CCCN2CCOCC2)cc1 (centres undefined)	-1.33%
O=C(/C=C(O)/C=C/c1ccc(O)cc1)/C=C/c1ccc(O)cc1	432% (active)
Cc1cccc(NC(=O)Cn2c(C(F)(F)F)nc3ccccc32)c1C	2.74%

SMILES	activation
CCCCCN(C(=O)NC(=O)Nc1ccccc1C)S(C)(=O)=O	4.03%
Cc1cc(C(=O)NC2CCN(Cc3ccccc3)CC2)n[nH]1	1.69%
COc1ccc(NC(=O)Cn2c(=O)cc(C)c3c(C)nn(-c4cccc(Cl)c4C)c32)cc1OC	0.131%
O=C(NCCCc1ccccc1)c1ccc2c(c1)sc1nc(-c3ccc(F)cc3)cn12	1.38%
C=CCC(NC(=O)Cc1ccccc1)C(=O)NCCC (centres undefined)	-1.62%
Cc1oc(C)c2c(=O)cc(-c3ccc4c(c3)OCO4)cc(OC(=O)c3ccc(Cl)cc3)c12	5.82%
CN(C)CCCN(C(=O)c1ccc(S(=O)(=O)N2CCCCCC2)cc1)c1nc2ccc(Br)cc2s1	42.8% (active)
COc1ccc(-c2noc(CSc3nc4ccc(C)cc4[nH]3)n2)cc1	5.23%
CCCOc1ccc(-c2c(C(=O)N/N=C/c3ccco3)nnn2-c2nonc2N)cc1	13.8%
COc1ccc(S(=O)(=O)NCCSc2nnnn2-c2ccccc2)cc1	2.54%
CCCC(C)C(=O)Nc1ccc(NC(C)=O)cc1 (centres undefined)	2.66%
CCOC(=O)c1ccc(NC(=O)C2CC(=O)N(c3ccc(C(C)C)cc3)C2)cc1 (centres undefined)	0.0656%
Cc1ccc(S(=O)(=O)NC(N)=NCCC[C@@H](NC(=O)CNC(=O)c2ccccc2)C(=O)Nc2cc(C(F)(F)F)ccc2Cl)cc1	4.3%
CC(C)C(=O)Nc1nc2c(s1)CC(C(C)(C)C)CC2 (centres undefined)	1.03%
CCOc1ccc(S(=O)(=O)c2cn(Cc3ccccc3)c3ccc(OCC)cc3c2=O)cc1	1.46%
CCOC(=O)/C(C#N)=C\c1c(C)cc(C)c(COC(C)=O)c1C	0.226%
O=C(O)CCS(=O)(=O)c1ccc(-c2ccccc2)cc1	-0.731%
CC(C)CCn1cnc2c1c(=O)n(CC(=O)NC(N)=O)c(=O)n2Cc1ccccc1	1.24%
CCOC(=O)c1ccc(NC(=O)CSc2nc3c([nH]c4ccccc43)c(=O)n2C)cc1	0.658%
COCCCNC(=S)N1CCN(c2nc(-c3cccc(OC)c3)cs2)CC1	6.03%
COc1ccc(N2CCN(c3cc(C)nc4nncn34)CC2)cc1	5.83%
COc1ccc(NC(=O)c2ccc3oc(=O)c(S(=O)(=O)c4ccc(F)cc4)cc3c2)c(OC)c1	-0.0208%
Cc1ccccc1N/C(SCc1ccc(Cl)cc1)=C(/C#N)C(N)=O	3.17%

SMILES	activation
CCOC(=O)c1c(NC(C)=O)c2c3c(sc2n1Cc1c(C)cc(C)cc1C)CCCC3	1.79%
O=C(/C=C/c1ccccc1)Nc1cc(-c2nc3cc(Cl)ccc3o2)ccc1Cl	-1.26%
O=C(NCc1ccc2c(c1)CCN2C(=O)c1ccccc1)c1ccccc1	2.65%
CC(C)(C)NCCCOc1ccc(Cl)cc1C(C)(C)C	59.2% (active)
O=C(NC(=S)N1CCc2ccccc21)c1ccco1	1.7%
O=C(O)CCCCCCCCc1cn(CN2C(=O)c3ccccc3C2=O)nn1	2.36%
CC(C)(c1ccccc1)c1ccc(OCCN2CCCC2)cc1	35.8% (active)
CCC(C(=O)Nc1ccc(C(C)C)cc1)c1ccccc1 (centres undefined)	75.7% (active)
Cc1ccc(N(C)C(=O)C2CCN(S(=O)(=O)c3ccc4c(c3)CCCN4C(=O)C3CCC3)CC2)cc1	5.77%
Cc1ccccc1S(=O)(=O)N1[C@@H](c2cccc(Cl)c2)C(C(=O)O)=CC[C@H]1c1ccc(Cl)cc1	2.18%
COc1ccc(C(=O)NC(=S)NNC(=O)c2c(-c3ccccc3)noc2C)cc1	86.2% (active)
CCCCC(=O)NNC(=S)NC(=O)C(c1ccccc1)c1ccccc1	179% (active)
Cc1noc(/C=C/N(C)C)c1S(=O)(=O)N1CCCC(C(=O)Nc2cccc(F)c2)C1 (centres undefined)	5.84%
CCc1nc2c(cnn2-c2ccc(C)cc2)c(=O)n1-c1ccc(C)cc1	5.84%
CCc1cccc(NC(=O)c2cc(-c3ccccc3)n[nH]2)c1	12.3%
O=C(C[n+]1cc(Br)cc2ccccc21)c1ccc(F)cc1	39.6% (active)
COCCNC(=O)c1ccc2c(c1)N(Cc1cccc(Cl)c1)C(=O)c1ccccc1S2(=O)=O	4.3%
CCOc1ccc(CN2CCCN(C)CC2)cc1	1.05%
CSCCC(NC(=O)COc1ccccc1)C(=O)OCC(=O)c1cc2ccccc2o1 (centres undefined)	5.5%
Cc1nc(C(=O)NCc2ccccc2)sc1C1(C)CC(c2cccnc2)=NO1 (centres undefined)	41.4% (active)
CCc1ccccc1N1C(=O)CN(S(=O)(=O)CC)CC1(C)C(=O)NC1CCCCC1 (centres undefined)	0.155%
O=S(=O)(Nc1cccc2cccnc12)c1cccc2cccnc12	23.3%
CC1CCN(S(=O)(=O)c2ccc3c(c2)N(CC(=O)NCCc2ccccc2)C(=O)CO3)CC1	1.33%

SMILES	activation
Cc1nc(-c2ccc(Cl)cc2)sc1C1(C)CC(c2ccccc2F)=NO1 (centres undefined)	6.23%
O=C(CNC(=O)c1ccc(Cl)cc1Cl)OC(C(=O)Nc1cc(C(F)(F)F)ccc1Cl)c1ccccc1 (centres undefined)	6.6%
O=C(c1cccs1)c1cn(CCOc2ccc(Cl)cc2)c2ccccc12	-1.61%
Cc1ccc(NC(=O)COC(=O)CNC(=O)c2ccc(Cl)cc2Cl)cc1S(=O)(=O)N1CCOCC1	31.1% (active)
CCOc1ccc(CNC(=O)c2cc(-c3ccc(Cl)s3)nc3ccccc23)cc1	36.4% (active)
COc1ccc(-c2nc3sc(CCNC(=O)C(C)(C)C)c(C)n3n2)cc1	3.98%
O=C(NC1CCCC1)c1cc(-c2ccccc2)on1	0.117%
Fc1cnc(N2CCOCC2)nc1NCc1ccccc1	1.23%
FC(F)(F)c1cc(-c2ccco2)nc(NCc2ccc(Cl)cc2)n1	7.88%
CC(=O)N1CCc2cc(Br)cc(S(=O)(=O)CCC(=O)NCCc3ccc(Cl)cc3)c21	1.1%
CCCn1c(NCc2ccc(N(CC)CC)cc2)nc2ccccc21	15.4%
Cc1ccc(-c2nn(CCC(=O)Nc3ccc(Cl)c(Cl)c3)c(=O)c3ccccc23)cc1	0.86%
COc1ccc(OC)c(-c2nc(C(N)=O)c3c(n2)n(-c2ccc4c(c2)OCO4)c(=O)n3C)c1	-1.26%
Cc1ccc(Nc2c(-c3ccc(N(C)C)cc3)nc3nc[nH]n23)cc1	39.9% (active)
CC(O)CNCCOc1cccc(Oc2ccccc2)c1 (centres undefined)	4.04%
Cc1ccc(NC(=O)NC(C)c2c(-n3cccc3)sc(C)c2C)c(C)c1 (centres undefined)	-1.09%
COCCCNCCOCCOc1ccc(Cl)cc1Br	13.2%
O=C(Cc1nc2ccccc2[nH]c1=O)c1ccc(Cl)cc1	69.4% (active)
Cc1ccc(Cl)cc1NC(=O)CSc1nc2ccccc2nc1Cc1ccccc1	3.58%
COc1ccc(NC(=O)Nc2cccc(-c3noc(C)n3)c2)cc1	-0.581%
